Laboratory results taken from PubChem BioAssay AID1159580 (chemical genetic matrix, 2015).
Values joined by “and” are separate entries in the source; they are usually repeats but may differ in a detail not shown here. Equal entries are not always repeated. In all, about 5,500 compounds went through this assay and about 2,000 (36%) were called active. Not shown: some 18% with an inconclusive outcome. Cut-off read from the data, not from the text of the source: active = normalized growth mostly below about 0.91 (no sharp cut-off); inconclusive = no clear call, values can overlap the other calls; inactive = mostly above about 0.92. The list shows a part of the results.

Assay: chemical genetic growth profiling, strain panel (AID 1159580);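 note: tested at 20 µM; growth read once vehicle control cultures reached saturation at 30 °C; 1 = growth at the plate median or of vehicle wells; lower values mean less growth of the strain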
Details: growth OD

Measured: normalized growth

NCCCCC(=O)O
inactive: S. cerevisiae deletion strains, locus YKL009W, strain mrt4, hits give low values 1.01 | S. cerevisiae deletion strains, locus YKL068W, hits give low values 1 | S. cerevisiae deletion strains, locus YKL085W, strain MDH1 (second series), hits give low values 1.04 | S. cerevisiae deletion strains, locus YKL085W, strain MDH1, hits give low values 1.04 | S. cerevisiae deletion strains, locus YKL160W, strain elf1, hits give low values 1.03 | S. cerevisiae deletion strains, locus YKL190W, strain CNB1, hits give low values 1.02 | S. cerevisiae deletion strains, locus YKR001C, strain vps1, hits give low values 0.996 | S. cerevisiae deletion strains, locus YKR026C, strain gcn3, hits give low values 1.02 | S. cerevisiae deletion strains, locus YKR091W, strain srl3, hits give low values 1.02 | S. cerevisiae deletion strains, locus YLL001W, strain dnm1, hits give low values 1.01 | S. cerevisiae deletion strains, locus YLL026W, hits give low values 1.01 | S. cerevisiae deletion strains, locus YLL041C, strain sdh2, hits give low values 1.01 | S. cerevisiae deletion strains, locus YLR027C, strain aat2, hits give low values 1.02 | S. cerevisiae deletion strains, locus YLR039C, strain RIC1, hits give low values 1.06 | S. cerevisiae deletion strains, locus YLR058C, strain SHM2, hits give low values 1.03 | S. cerevisiae deletion strains, locus YLR102C, strain apc9, hits give low values 0.999 | S. cerevisiae deletion strains, locus YLR113W, strain HOG1, hits give low values 1 | S. cerevisiae deletion strains, locus YLR221C, strain rsa3, hits give low values 1 | S. cerevisiae deletion strains, locus YLR258W, strain gsy2, hits give low values 1.02 | S. cerevisiae deletion strains, locus YLR262C, strain YPT6 (second series), hits give low values 1.03 | S. cerevisiae deletion strains, locus YLR262C, strain YPT6, hits give low values 1.09 | S. cerevisiae deletion strains, locus YLR268W, strain sec22, hits give low values 1 | S. cerevisiae deletion strains, locus YLR320W, strain mms22, hits give low values 1.03 | S. cerevisiae deletion strains, locus YLR330W, strain CHS5, hits give low values 1.02 | S. cerevisiae deletion strains, locus YLR342W, strain FKS1 (second series), hits give low values 1.01 | S. cerevisiae deletion strains, locus YLR342W, strain FKS1, hits give low values 1.02 | S. cerevisiae deletion strains, locus YLR357W, strain rsc2, hits give low values 1.04 | S. cerevisiae deletion strains, locus YLR370C, strain arc18, hits give low values 1.02 | S. cerevisiae deletion strains, locus YLR371W, strain rom2, hits give low values 0.995 | S. cerevisiae deletion strains, locus YLR384C, strain iki3, hits give low values 1.03 | S. cerevisiae deletion strains, locus YLR418C, strain cdc73, hits give low values 1.02 | S. cerevisiae deletion strains, locus YML016C, strain PPZ1, hits give low values 1.03 | S. cerevisiae deletion strains, locus YML032C, strain rad52, hits give low values 0.979 | S. cerevisiae deletion strains, locus YML120C, strain ndi1, hits give low values 1.01 | S. cerevisiae deletion strains, locus YML124C, strain tub3, hits give low values 0.987 | S. cerevisiae deletion strains, locus YMR058W, strain fet3, hits give low values 1.02 | S. cerevisiae deletion strains, locus YMR078C, strain ctf18, hits give low values 0.983 | S. cerevisiae deletion strains, locus YMR125W, strain sto1, hits give low values 1 | S. cerevisiae deletion strains, locus YMR129W, hits give low values 1.02 | S. cerevisiae deletion strains, locus YMR205C, strain PFK2, hits give low values 1.03 | S. cerevisiae deletion strains, locus YMR223W, strain ubp8, hits give low values 0.976 | S. cerevisiae deletion strains, locus YMR231W, strain pep5, hits give low values 1.01 | S. cerevisiae deletion strains, locus YMR263W, strain SAP30, hits give low values 1.03 | S. cerevisiae deletion strains, locus YMR307W, strain GAS1, hits give low values 1.04 | S. cerevisiae deletion strains, locus YNL067W, strain RPL9B, hits give low values 1.04 | S. cerevisiae deletion strains, locus YNL071W, strain lat1, hits give low values 1.01 | S. cerevisiae deletion strains, locus YNL128W, strain TEP1, hits give low values 1.02 and 1.01 | S. cerevisiae deletion strains, locus YNL153C, strain GIM3, hits give low values 1.02 | S. cerevisiae deletion strains, locus YNL175C, strain NOP13, hits give low values 1.03 | S. cerevisiae deletion strains, locus YNL183C, strain NPR1, hits give low values 0.894 | S. cerevisiae deletion strains, locus YNL197C, strain WHI3, hits give low values 1.01 | S. cerevisiae deletion strains, locus YNL209W, strain ssb2, hits give low values 1.02 | S. cerevisiae deletion strains, locus YNL224C, strain SQS1, hits give low values 1 | S. cerevisiae deletion strains, locus YNL233W, strain BNI4, hits give low values 1.03 | S. cerevisiae deletion strains, locus YNL248C, strain rpa49, hits give low values 1.01 | S. cerevisiae deletion strains, locus YNL250W, strain rad50, hits give low values 1 | S. cerevisiae deletion strains, locus YNL271C, strain bni1, hits give low values 0.99 | S. cerevisiae deletion strains, locus YNL298W, strain CLA4, hits give low values 0.99 | S. cerevisiae deletion strains, locus YNL307C, strain MCK1, hits give low values 0.987 | S. cerevisiae deletion strains, locus YNL322C, strain KRE1 (second series), hits give low values 1.02 | S. cerevisiae deletion strains, locus YNL322C, strain KRE1, hits give low values 1.02 | S. cerevisiae deletion strains, locus YNR049C, strain mso1, hits give low values 1.01 | S. cerevisiae deletion strains, locus YNR052C, strain pop2, hits give low values 0.993 | S. cerevisiae deletion strains, locus YOL006C, strain TOP1, hits give low values 1.08 | S. cerevisiae deletion strains, locus YOL012C, strain htz1 0.929 | S. cerevisiae deletion strains, locus YOL147C, strain pex11, hits give low values 0.99 | S. cerevisiae deletion strains, locus YOR001W, strain rrp6, hits give low values 1.03 | S. cerevisiae deletion strains, locus YOR061W, strain CKA2, hits give low values 1.02 | S. cerevisiae deletion strains, locus YOR069W, strain VPS5, hits give low values 1.01 | S. cerevisiae deletion strains, locus YOR070C, strain gyp1, hits give low values 1.02 | S. cerevisiae deletion strains, locus YOR080W, strain dia2, hits give low values 1.02 | S. cerevisiae deletion strains, locus YOR083W, strain WHI5 (second series), hits give low values 1.05 | S. cerevisiae deletion strains, locus YOR083W, strain WHI5, hits give low values 1.02 | S. cerevisiae deletion strains, locus YOR106W, strain vam3, hits give low values 1.02 | S. cerevisiae deletion strains, locus YOR136W, strain idh2, hits give low values 0.982 | S. cerevisiae deletion strains, locus YOR144C, strain elg1, hits give low values 0.999 | S. cerevisiae deletion strains, locus YOR184W, strain ser1, hits give low values 0.984 | S. cerevisiae deletion strains, locus YOR231W, strain MKK1, hits give low values 0.988 | S. cerevisiae deletion strains, locus YOR265W, strain rbl2, hits give low values 1.02 | S. cerevisiae deletion strains, locus YOR270C, strain vph1, hits give low values 1.05 | S. cerevisiae deletion strains, locus YOR290C, strain snf2, hits give low values 1.01 | S. cerevisiae deletion strains, locus YOR316C, strain cot1, hits give low values 0.992 | S. cerevisiae deletion strains, locus YPL051W, strain arl3, hits give low values 1.01 | S. cerevisiae deletion strains, locus YPL055C, strain LGE1, hits give low values 1.05 and 0.99 | S. cerevisiae deletion strains, locus YPL078C, strain atp4, hits give low values 1.03 | S. cerevisiae deletion strains, locus YPL106C, strain sse1, hits give low values 1.03 | S. cerevisiae deletion strains, locus YPL240C, strain hsp82, hits give low values 1.01 | S. cerevisiae deletion strains, locus YPL241C, strain CIN2, hits give low values 0.963 | S. cerevisiae deletion strains, locus YPL256C, strain CLN2, hits give low values 0.965 | S. cerevisiae deletion strains, locus YPR119W, strain clb2, hits give low values 0.989 | S. cerevisiae deletion strains, locus YPR141C, strain kar3, hits give low values 0.98 | S. cerevisiae deletion strains, locus YPR163C, strain tif3, hits give low values 0.982 | S. cerevisiae deletion strains, locus YPR167C, strain met16, hits give low values 0.989 | S. cerevisiae deletion strains, strain wtn01, hits give low values 1 | S. cerevisiae strains, strain wild type, hits give low values 1.01
